The values that follow come from publication PMC9838217, “Structure of SALL4 zinc finger domain reveals link between AT-rich DNA binding and Okihiro syndrome”.

Holding throughout (test): HT-SELEX; high values mean tight binding
Common to all, as to conditions: protein: recombinant; vector His6-GST; dsDNA, one strand shown

One assay deals with T1, SALL4 ZFC4 WT (HT-SELEX) (Mus musculus, UniProt Q8BX22 870-940).
T1 sequence: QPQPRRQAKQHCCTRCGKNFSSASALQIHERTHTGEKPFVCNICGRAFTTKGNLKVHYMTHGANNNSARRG
In outline:
(§1)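 Each canonical k-mer's binding signal is its read fraction expressed as fold change over the initial random library. Reads came from MiSeq sequencing, scanned for 6-mers, after up to 6 triplicate cycles in which purified recombinant mouse SALL4 zinc finger cluster 4 (residues 870–940, 1 µg) bound library DNA (1.5 µg first cycle, 200 ng later) in 100 µl of 10 mM Tris–HCl pH 7.5, 50 mM NaCl, poly(dI-dC), DTT for 10 min at room temperature. Complexes were then Ni2+ bead-captured, washed, PCR-amplified and reselected.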

Assay [1] concerns the target T2, SALL4 ZFC4 R900W (HT-SELEX) (Mus musculus, UniProt Q8BX22 870-940, R900W).
T2 sequence: T1 sequence with R31W
In a few lines:
as §1

Assay [2] concerns the target T3, SALL4 ZFC4 G921D (HT-SELEX) (Mus musculus, UniProt Q8BX22 870-940, G921D).
T3 sequence: T1 sequence with G52D
In outline:
as §1

Residue numbers refer to the chain shown, from its start.

In the case of GATAGA, the binding signal stood at 1.32 ± 0.045 fold-change vs cycle 0 with SALL4 ZFC4 WT (HT-SELEX), 1.46 ± 0.0749 fold-change vs cycle 0 in assay [1] and 1.38 ± 0.128 fold-change vs cycle 0 in assay [2].
On to CTAGTC, for which the binding signal with SALL4 ZFC4 WT (HT-SELEX) worked out at 0.766 ± 0.0364 fold-change vs cycle 0; in assay [1], 0.918 ± 0.0254 fold-change vs cycle 0; in assay [2], 0.941 ± 0.0142 fold-change vs cycle 0.
In the same order, the values of AATTGT are 1.82 ± 0.0686 fold-change vs cycle 0, 1.81 ± 0.0917 fold-change vs cycle 0 and 1.66 ± 0.114 fold-change vs cycle 0.
On to CAACTG, for which the binding signal was found to be 0.724 ± 0.0172 fold-change vs cycle 0 with SALL4 ZFC4 WT (HT-SELEX), 0.829 ± 0.0401 fold-change vs cycle 0 in assay [1] and 0.9 ± 0.0128 fold-change vs cycle 0 in assay [2].
On the same counts, the results for CAGTTC are 0.794 ± 0.00773 fold-change vs cycle 0, 0.912 ± 0.0408 fold-change vs cycle 0 and 0.935 ± 0.0458 fold-change vs cycle 0.
In the same order, the values of GCAGAA are 0.567 ± 0.022 fold-change vs cycle 0, 0.629 ± 0.0163 fold-change vs cycle 0 and 0.688 ± 0.0217 fold-change vs cycle 0.
Regarding CTTATA, the results for the binding signal (in the assay with SALL4 ZFC4 WT (HT-SELEX); in assay [1]; in assay [2]) were 2.43 ± 0.156 fold-change vs cycle 0, 2.09 ± 0.123 fold-change vs cycle 0 and 1.82 ± 0.197 fold-change vs cycle 0, respectively.
As for CATTCG, the binding signal in the assay with SALL4 ZFC4 WT (HT-SELEX) was 0.667 ± 0.027 fold-change vs cycle 0; in assay [1], 0.769 ± 0.0521 fold-change vs cycle 0; in assay [2] it was 0.847 ± 0.0186 fold-change vs cycle 0.
On the same counts, the results for AAAGAA are 1.95 ± 0.101 fold-change vs cycle 0, 2.12 ± 0.151 fold-change vs cycle 0 and 1.8 ± 0.181 fold-change vs cycle 0.
For the sequence CACACA, the binding signal with SALL4 ZFC4 WT (HT-SELEX) was found to be 0.666 ± 0.03 fold-change vs cycle 0; in assay [1], 0.777 ± 0.0199 fold-change vs cycle 0; in assay [2], 0.826 ± 0.0389 fold-change vs cycle 0.
With CAACAA, the results for the binding signal (in the assay with SALL4 ZFC4 WT (HT-SELEX); in assay [1]; in assay [2]) were 1.1 ± 0.0197 fold-change vs cycle 0, 1.21 ± 0.0488 fold-change vs cycle 0 and 1.2 ± 0.0481 fold-change vs cycle 0, respectively.
As to CAAGTG, the binding signal with SALL4 ZFC4 WT (HT-SELEX) is 0.7915 ± 0.00346 fold-change vs cycle 0; in assay [1], 0.902 ± 0.026 fold-change vs cycle 0; in assay [2], 0.944 ± 0.0555 fold-change vs cycle 0.
Consider GTAGGA, for which the results for the binding signal (with SALL4 ZFC4 WT (HT-SELEX); in assay [1]; in assay [2]) were 0.827 ± 0.0404 fold-change vs cycle 0, 0.946 ± 0.029 fold-change vs cycle 0 and 0.948 ± 0.0466 fold-change vs cycle 0, respectively.
As to GACTAA, the results for the binding signal (in the assay with SALL4 ZFC4 WT (HT-SELEX); in assay [1]; in assay [2]) were 1.21 ± 0.0577 fold-change vs cycle 0, 1.39 ± 0.093 fold-change vs cycle 0 and 1.3 ± 0.0798 fold-change vs cycle 0, respectively.
AAGTCC: the binding signal came out at 0.762 ± 0.0144 fold-change vs cycle 0 with SALL4 ZFC4 WT (HT-SELEX), 0.863 ± 0.0347 fold-change vs cycle 0 in assay [1] and 0.936 ± 0.0256 fold-change vs cycle 0 in assay [2].
Regarding CCTTCC, the binding signal in the assay with SALL4 ZFC4 WT (HT-SELEX) was determined as 0.487 ± 0.0167 fold-change vs cycle 0; in assay [1], 0.593 ± 0.0214 fold-change vs cycle 0; in assay [2], 0.661 ± 0.0352 fold-change vs cycle 0.
As for ACATTA, the binding signal with SALL4 ZFC4 WT (HT-SELEX) is 2.1 ± 0.0777 fold-change vs cycle 0; in assay [1], 2.03 ± 0.0851 fold-change vs cycle 0; in assay [2] it was 1.81 ± 0.142 fold-change vs cycle 0.
In the case of ACACAC, the binding signal with SALL4 ZFC4 WT (HT-SELEX) was determined as 0.701 ± 0.0589 fold-change vs cycle 0; in assay [1], 0.815 ± 0.0148 fold-change vs cycle 0; in assay [2] it was 0.903 ± 0.0448 fold-change vs cycle 0.
As for CTATTC, the figures for the binding signal (with SALL4 ZFC4 WT (HT-SELEX); in assay [1]; in assay [2]) were 1.3 ± 0.0236 fold-change vs cycle 0, 1.46 ± 0.0185 fold-change vs cycle 0 and 1.39 ± 0.0918 fold-change vs cycle 0, respectively.
For the sequence GACCGA, the binding signal with SALL4 ZFC4 WT (HT-SELEX) is 0.327 ± 0.0131 fold-change vs cycle 0; in assay [1], 0.4 ± 0.0327 fold-change vs cycle 0; in assay [2], 0.52 ± 0.0745 fold-change vs cycle 0.
On the same counts, the results for AAAAGC are 0.816 ± 0.0288 fold-change vs cycle 0, 0.899 ± 0.0164 fold-change vs cycle 0 and 0.953 ± 0.0234 fold-change vs cycle 0.
On to AACCCA, for which the binding signal with SALL4 ZFC4 WT (HT-SELEX) was found to be 0.813 ± 0.0466 fold-change vs cycle 0; in assay [1], 0.894 ± 0.0477 fold-change vs cycle 0; in assay [2], 0.963 ± 0.0141 fold-change vs cycle 0.
In the same order, the values of AAGCTT are 1.18 ± 0.0611 fold-change vs cycle 0, 1.27 ± 0.0133 fold-change vs cycle 0 and 1.24 ± 0.0566 fold-change vs cycle 0.
On the same counts, the results for GTCATA are 1.45 ± 0.0661 fold-change vs cycle 0, 1.36 ± 0.05 fold-change vs cycle 0 and 1.34 ± 0.0974 fold-change vs cycle 0.
As for TAAACA, the binding signal in the assay with SALL4 ZFC4 WT (HT-SELEX) was found to be 1.9 ± 0.127 fold-change vs cycle 0; in assay [1], 1.91 ± 0.125 fold-change vs cycle 0; in assay [2], 1.73 ± 0.187 fold-change vs cycle 0.
AGAGCT: the values for the binding signal (with SALL4 ZFC4 WT (HT-SELEX); in assay [1]; in assay [2]) were 0.658 ± 0.0205 fold-change vs cycle 0, 0.784 ± 0.026 fold-change vs cycle 0 and 0.8909 ± 0.00859 fold-change vs cycle 0, respectively.
On the same counts, the results for AGTCAT are 1.45 ± 0.0471 fold-change vs cycle 0, 1.53 ± 0.0494 fold-change vs cycle 0 and 1.46 ± 0.106 fold-change vs cycle 0.
TAATGA: the results for the binding signal (with SALL4 ZFC4 WT (HT-SELEX); in assay [1]; in assay [2]) were 2.15 ± 0.16 fold-change vs cycle 0, 2.16 ± 0.14 fold-change vs cycle 0 and 1.9 ± 0.22 fold-change vs cycle 0, respectively.
